Inconclusive results are not listed. The source made the active and inactive calls. Unless noted, calls come from the whole dose curve; as a rule, active = well fitted curve in the direction sought with a large enough effect in the repeat runs; inconclusive = weak or mixed curves; inactive = no such curve, though single readings can be large; an effect the other way counts as inactive or inconclusive.
Columns and labels:
[1] = qHTS RealTime-Glo MT Cell Viability Assay in HEK293 cells - 0 hour (AID 1224880); note: top concentration of the series differs between compounds; nearly all actives have a fitted effect of over 45% in size
How it was run: (§1)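 HEK293 cells mixed with RealTime-Glo reagents (NanoLuc plus cell-permeant prosubstrate) at 600 cells/well, preincubated 5 h at 37 C/5% CO2, then given 23 nL compound in DMSO. Nonlytic luminescence from viable cells was read at 0, 8, 16, 24, 32 and 40 h.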

[2] = A CellTox Green Cytotoxicity Assay to monitor cytotoxicity in HEK293 cells - 32 hour (AID 1224881); note: nearly all actives have a fitted effect of over 40% in size
How it was run: (§2)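 HEK293 cells premixed with CellTox Green dye were seeded at 600 cells/well and left 5 h at 37 C/5% CO2 before pin transfer of 23 nL compound in DMSO. Fluorescence from dye bound to dead-cell DNA was read during 40 h treatment.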

[3] = A CellTox Green Cytotoxicity Assay to monitor cytotoxicity in HepG2 cells - 0 hour (AID 1224882); note: nearly all actives have a fitted effect of over 35% in size
How it was run: (§3)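 HepG2 cells were seeded together with the CellTox Green dye at 600 cells/well, left 5 h at 37 C/5% CO2, then given compounds in DMSO. Fluorescence from dye bound to dead-cell DNA was read repeatedly over 40 h of treatment at 37 C.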

[4] = A CellTox Green Cytotoxicity Assay to monitor cytotoxicity in HepG2 cells - 32 hour (AID 1224883); note: nearly all actives have a fitted effect of over 50% in size
How it was run: as §3

[5] = A CellTox Green Cytotoxicity Assay to monitor cytotoxicity in HEK293 cells - 8 hour (AID 1224884); note: nearly all actives have a fitted effect of over 35% in size
How it was run: as §2

[6] = qHTS RealTime-Glo MT Cell Viability Assay in HepG2 cells - 16 hour (AID 1224885); note: nearly all actives have a fitted effect of over 50% in size
How it was run: (§4)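 Compound treatment began 5 h after plating HepG2 cells (600/well) with NanoLuc luciferase and prosubstrate. Plates stayed at 37 C for 40 h; luminescence was captured at six time points, 0 h through 40 h.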

[7] = qHTS RealTime-Glo MT Cell Viability Assay in HEK293 cells - 24 hour (AID 1224886); note: top concentration of the series differs between compounds; nearly all actives have a fitted effect of over 50% in size
How it was run: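 Quantitative high-throughput screen of the Tox21 10K library in HEK293: cells and RealTime-Glo reagents plated together, compound added at 5 h, luminescence monitored through 40 h at 37 C.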

[8] = A CellTox Green Cytotoxicity Assay to monitor cytotoxicity in HEK293 cells - 16 hour (AID 1224888); note: nearly all actives have a fitted effect of over 35% in size
How it was run: as §2

[9] = qHTS RealTime-Glo MT Cell Viability Assay in HepG2 cells - 0 hour (AID 1224889); note: nearly all actives have a fitted effect of over 50% in size
How it was run: as §4

[10] = A CellTox Green Cytotoxicity Assay to monitor cytotoxicity in HepG2 cells - 8 hour (AID 1224890); note: nearly all actives have a fitted effect of over 45% in size
How it was run: as §3

[11] = qHTS assay to identify small molecule antagonists of the estrogen receptor alpha (ER-alpha) signaling pathway using the BG1 cell line in the presence of 0.1 nM 17-beta-estradiol - cell viability counter screen (AID 1259241); note: nearly all actives have a fitted effect of over 40% in size
How it was run: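 Following 5 days in phenol red-free medium with charcoal-stripped serum, VM7Luc4E2 cells received test compounds alongside 0.1 nM 17beta-estradiol (final) at 37C for 22 hr. Live cells were then quantified via protease-substrate fluorescence.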

[12] = qHTS assay to identify small molecule antagonists of the androgen receptor (AR) signaling pathway using the MDA cell line in the presence of 0.5 nM R1881 - cell viability counter screen (AID 1259242); note: nearly all actives have a fitted effect of over 45% in size
How it was run: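 MDA-kb2 cells (human breast carcinoma, stably carrying MMTV-luciferase reporter) were exposed to compounds with 0.5 nM R1881 (final) for 16 hr at 37C, 0% CO2; viability then read as live-cell protease fluorescence (CellTiter-Fluor, 30 min) in the same wells.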

[13] = target: Androgen receptor (Homo sapiens) (UniProt P10275); test: qHTS assay to identify small molecule antagonists of the androgen receptor (AR) signaling pathway using the MDA cell line in the presence of 0.5 nM R1881 (AID 1259243); note: nearly all actives have a fitted effect of over 50% in size
Sequence of Androgen receptor (Homo sapiens) (P10275 whole entry, looked up): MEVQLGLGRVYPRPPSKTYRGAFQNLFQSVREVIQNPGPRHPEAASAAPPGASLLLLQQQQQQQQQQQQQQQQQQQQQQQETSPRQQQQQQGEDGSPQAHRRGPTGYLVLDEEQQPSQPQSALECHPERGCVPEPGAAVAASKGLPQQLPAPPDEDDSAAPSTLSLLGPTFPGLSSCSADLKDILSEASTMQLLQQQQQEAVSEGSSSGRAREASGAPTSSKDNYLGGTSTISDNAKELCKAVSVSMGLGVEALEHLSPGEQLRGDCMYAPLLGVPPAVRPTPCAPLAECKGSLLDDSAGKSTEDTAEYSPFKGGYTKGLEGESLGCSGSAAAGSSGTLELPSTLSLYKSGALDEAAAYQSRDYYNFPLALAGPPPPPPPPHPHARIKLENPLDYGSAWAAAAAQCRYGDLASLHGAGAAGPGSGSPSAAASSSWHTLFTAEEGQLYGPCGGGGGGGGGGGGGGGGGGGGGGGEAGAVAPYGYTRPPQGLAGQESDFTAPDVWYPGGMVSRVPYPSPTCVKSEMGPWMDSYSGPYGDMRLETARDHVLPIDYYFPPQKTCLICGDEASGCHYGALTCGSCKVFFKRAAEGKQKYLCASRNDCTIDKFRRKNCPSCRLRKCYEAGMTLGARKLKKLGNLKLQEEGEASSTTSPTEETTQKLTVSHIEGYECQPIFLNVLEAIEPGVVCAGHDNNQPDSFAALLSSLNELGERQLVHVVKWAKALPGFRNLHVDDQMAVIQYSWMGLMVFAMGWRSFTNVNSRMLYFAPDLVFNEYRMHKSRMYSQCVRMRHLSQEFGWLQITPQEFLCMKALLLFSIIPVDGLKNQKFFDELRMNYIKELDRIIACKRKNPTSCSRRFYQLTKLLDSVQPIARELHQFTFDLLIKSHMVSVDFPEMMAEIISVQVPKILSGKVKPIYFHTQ
How it was run: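 MDA-kb2 human breast carcinoma cells carrying an MMTV-luciferase reporter (AR- and GR-responsive) were plated, rested 5 hr at 37C, dosed with compounds, then stimulated with 0.5 nM R1881 (final) for 16 hr; luminescence was read after ONE-Glo.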

[14] = target: Estrogen receptor (Homo sapiens) (UniProt P03372); test: qHTS assay to identify small molecule antagonists of the estrogen receptor alpha (ER-alpha) signaling pathway using the BG1 cell line in the presence of 0.1 nM 17-beta-estradiol (AID 1259244); note: nearly all actives have a fitted effect of over 50% in size
Sequence of Estrogen receptor (Homo sapiens) (P03372 whole entry, looked up): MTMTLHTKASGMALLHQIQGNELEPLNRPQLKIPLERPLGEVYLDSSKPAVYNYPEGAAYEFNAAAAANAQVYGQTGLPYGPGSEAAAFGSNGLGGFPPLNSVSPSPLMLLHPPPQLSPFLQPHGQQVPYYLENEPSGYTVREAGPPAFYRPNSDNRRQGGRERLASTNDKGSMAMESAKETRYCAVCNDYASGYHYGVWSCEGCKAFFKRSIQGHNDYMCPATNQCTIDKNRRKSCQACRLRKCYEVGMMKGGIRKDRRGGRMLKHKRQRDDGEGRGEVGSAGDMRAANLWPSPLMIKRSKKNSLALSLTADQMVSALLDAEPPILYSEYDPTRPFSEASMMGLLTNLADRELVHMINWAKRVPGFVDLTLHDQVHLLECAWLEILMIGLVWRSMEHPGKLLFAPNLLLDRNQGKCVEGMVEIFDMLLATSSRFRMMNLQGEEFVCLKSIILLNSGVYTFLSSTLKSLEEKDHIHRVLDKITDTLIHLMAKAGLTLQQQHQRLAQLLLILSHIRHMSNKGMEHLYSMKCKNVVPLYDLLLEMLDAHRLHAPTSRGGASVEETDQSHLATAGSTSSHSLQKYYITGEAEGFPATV
How it was run: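 VM7Luc4E2 cells (endogenous full-length ER-alpha, stable 4xERE-luciferase) were grown 5 days in phenol red-free medium with charcoal-stripped FBS, then exposed 22 h at 37C to compounds plus 0.1 nM (final) 17beta-estradiol; ONE-Glo luminescence read-out.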

[15] = qHTS assay to identify small molecule phospholipidosis (PLD) inducers (AID 1259344; active = well fitted curve in the direction sought with a large enough effect; an effect the other way counts as inactive or inconclusive)
How it was run: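 Phospholipidosis is scored by imaging LipidTOX-stained pits in HepG2 cells exposed to compound for 24 h at 37 C; pit counts and integrated intensities per well and per cell serve as outputs.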

[16] = qHTS assay to identify small molecule HDAC inhibitors (AID 1259364); note: top concentration of the series differs between compounds; nearly all actives have a fitted effect of over 45% in size
How it was run: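 Wild-type HCT-116 cells were plated overnight, exposed to compounds for 2 h at 37 °C, then given HDAC-Glo class I/II luminogenic reagent for 30 min at room temperature before luminescence was read.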

[17] = qHTS assay to identify small molecule HDAC inhibitors - cell viability counter screen (AID 1259365)
How it was run: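 HCT-116 wild-type, overnight attachment; 2hr drug exposure, 37C; CellTiter-Glo luminescent ATP readout after 30min RT.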

[18] = qHTS assay to identify small molecule agonists of the sonic hedgehog signaling (Shh) pathway - cell viability counter screen (AID 1259366); note: nearly all actives have a fitted effect of over 50% in size
How it was run: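 Compounds in DMSO were pin-transferred onto 3T3 Gli1-Luc cells that had settled 4hr; plates then stood 24hr at 37C and 5% CO2. One hour before the end, CellTiter-Fluor was added and fluorescence recorded.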

[19] = qHTS assay to identify small molecule antagonists of the sonic hedgehog signaling (Shh) pathway - cell viability counter screen (AID 1259367); note: nearly all actives have a fitted effect of over 55% in size
How it was run: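 Cells: 3T3 Gli1-Luc, 2,000/well, 4 hr pre-incubation. Compounds in DMSO, then conditioned medium. Incubation 24 hr, 37C, 5% CO2. CellTiter-Fluor at 23 hr, 1 hr, fluorescence.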

[20] = qHTS RealTime-Glo MT Cell Viability Assay in HEK293 cells - 8 hour (AID 1224887)
How it was run: as §1
% is set by controls: 0 for no effect and ±100 for the full control effect.

Cc1ncc(CSSCc2cnc(C)c(O)c2CO)c(CO)c1O
inactive: outcome [1] | Potency [2] | Potency [3] | Potency [4] | Potency [5] | outcome [6] | Potency [7] | Potency [8] | Potency [9] | Potency [10] | outcome [11] | outcome [12] | Potency [13] | outcome [14] | Potency [15] | Potency [16] | outcome [17] | Potency [18] | outcome [19]

C=CCOCC(O)CS(=O)(=O)O (stereo not drawn)
inactive: outcome [1] | Potency [2] | Potency [3] | Potency [4] | Potency [5] | outcome [6] | Potency [7] | Potency [20] | Potency [8] | Potency [10] | outcome [11] | outcome [12] | outcome [14] | Potency [16] | outcome [17] | Potency [18] | outcome [19]

CCO[Si](CCCN=C=O)(OCC)OCC
inactive: outcome [1] | Potency [2] | Potency [3] | Potency [4] | Potency [5] | outcome [6] | Potency [7] | Potency [20] | Potency [8] | Potency [9] | Potency [10] | outcome [12] | Potency [16] | outcome [17] | Potency [18] | outcome [19]

FC(F)(F)C(F)(F)C(F)(F)C(F)(F)C(F)(F)C(F)(F)C(F)(F)C(F)(F)C(F)(F)C(F)(F)F
inactive: activity change, negative = cytotoxicity [1] -21.9% [at 6.97 µM] | cytotoxicity increase [2] -14.9% [at 6.97 µM] | cytotoxicity [3] 4.39% [at 6.97 µM] | cytotoxicity increase [4] 1.61% [at 6.97 µM] | cytotoxicity increase [5] 4.13% [at 6.97 µM] | activity change, negative = cytotoxic [6] 3.86% [at 6.97 µM] | activity change, negative = cytotoxicity [7] -12.9% [at 6.97 µM] | activity change, negative = cytotoxicity [20] -20.1% [at 6.97 µM] | activity change [8] -9% [at 6.97 µM, active compounds read high] | activity change, negative = cytotoxicity [9] 12.4% [at 6.97 µM] | cytotoxicity increase [10] -4.05% [at 6.97 µM] | activity change, negative = cytotoxicity [11] -0.635% [at 8.39 µM] | viability change, negative = cytotoxic [12] -3% [at 8.39 µM] | activity change, negative = inhibition [16] -3.49% [at 8.39 µM] | viability change, negative = cytotoxic [18] 2.95% [at 8.39 µM] | viability change, negative = cytotoxic [19] 4.53% [at 8.39 µM]
